According to PubChem BioAssay AID652067 (The Scripps Research Institute Molecular Screening Center, 2013):
Screen size: about 370,000 compounds; about 5,400 (1.5%) were called active. This is one part of a sample in which actives are shown more often than they occur.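 The calls were made as follows: active = activation above the mean of all tested compounds plus 3 SD (cut at about 5.5% in these data); inactive = the rest.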

tested on: DAF-12 nuclear receptor (Haemonchus contortus); experiment: H. contortus DAF-12 nuclear receptor activators, primary screen, cell-based, luminescence, HEK293, lit1-tk-luc reporter (AID 652067); details: HEK293 hcDAF-12 lit1-tk-luc reporter, at 6.8 µM, active compounds read high, 0% DMSO, 100% Δ7-dafachronic acid;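 also: 100% = response to 3 µM Δ7-dafachronic acid high control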

| Structure (SMILES) | activation |
| --- | --- |
| Cc1cc(N=Nc2ccc3ccccc3c2)ccc1O | 9.93% (active) |
| CCCn1cc(SCC(N)=O)c2ccccc21 | 2.17% (inactive) |
| O=C(c1ccco1)N1CCN(C(=O)c2cc(-c3ccccc3F)no2)CC1 | 0.36% (inactive) |
| O=C(N/N=C/c1ccc(OC(=O)c2ccccc2Cl)cc1)c1ccc(O)cc1 | 5.89% (active) |
| CN(C)S(=O)(=O)c1cccc(C(=O)N/N=C\c2ccco2)c1 | 0.08% (inactive) |
| Cc1cc(O)c(C(=O)/C=C/c2c(F)c(F)c(F)c(F)c2F)c(=O)o1 | 8.11% (active) |
| Cc1ccc(-n2c(COc3ccccc3)nnc2SCC(=O)Nc2ccc3c(c2)OCCO3)cc1 | -2.77% (inactive) |
| O=S(=O)(c1ccc(Br)cc1)c1nc(-c2ccccc2)oc1N1CCOCC1 | 1.01% (inactive) |
| c1ccc(-c2c[nH]c(-c3ccccc3)c2)cc1 | 2.47% (inactive) |
| COc1ccccc1-c1ccc([C@@H]2C[C@H]3[C@H](CON3C)CN2S(=O)(=O)c2cc(Cl)cc(Cl)c2)cc1 | 1.1% (inactive) |
| COc1ccc(-n2c(SCC(=O)Nc3ccc4cn[nH]c4c3)nnc2-c2cccnc2)cc1 | -1.7% (inactive) |
| COc1ccccc1S(=O)(=O)c1c(C)cc(C)[nH]c1=O | 0.35% (inactive) |
| COc1ccccc1NC(=O)c1cc(Cl)nnc1Cl | 1.71% (inactive) |
| Oc1ccc(Cl)cc1/C=N/c1nc2ccccc2[nH]1 | 5.95% (active) |
| COC(=O)[C@]1(C#N)CC(=O)N(CC2CCCCC2)[C@@H]1c1ccccc1 | 0.64% (inactive) |
| Fc1ccc2cnc(-c3ccccc3)cc2c1 | 6.9% (active) |
| CCN(c1ccccc1)S(=O)(=O)c1cc(C(=O)NCc2ccccn2)ccc1C | -0.36% (inactive) |
| OC(c1ccccc1)c1nc(-c2cnc3ccccc3c2)cs1 (stereo not given) | 7.43% (active) |
| C/C(=N\c1nc2ccccc2n1C)c1cc(Cl)ccc1O | 4.18% (inactive) |
| CN(C(=O)COc1ncnc2c1cnn2-c1ccccc1)C1CCCCC1 | -0.54% (inactive) |
| CCC1CCc2c(sc(NC(C)=O)c2C#N)C1 (stereo not given) | -0.54% (inactive) |
| COc1ccc(C(=O)O/N=C(\N)c2ccccn2)cc1[N+](=O)[O-] | 6.36% (active) |
| Cc1ccccc1CS(=O)(=O)Cc1ccc(C(=O)Nc2ccc(Cl)cc2)o1 | -6.56% (inactive) |

| Structure (SMILES) | activation |
| --- | --- |
| Cc1cc(NC(=O)c2ccco2)c(=O)n(Cc2c(F)cccc2Cl)c1 | -0.57% (inactive) |
| Cc1ccc(O)c(NC(=O)c2cc(-c3ccco3)on2)c1 | 0.32% (inactive) |
| CC1=NCCN1S(=O)(=O)c1ccc(Br)c(C)c1 | -1.01% (inactive) |
| Nc1ccc2c(c1)C(O)c1ccc(Cl)cc1-2 (stereo not given) | 0.07% (inactive) |
| Nc1ccn([C@@H]2O[C@H](C(=O)N[C@H]3CCCCNC3=O)[C@@H](O)[C@H]2O)c(=O)n1 | 0.58% (inactive) |
| COC(=O)Cc1nnn2c1[C@H](C)[C@@H](OC)c1cc(Br)ccc1-2 | -1.33% (inactive) |
| CC(C)C[C@H](NC(=O)CC1CCCC1)C(=O)N1CCC[C@H]1C(=O)NCc1ccccc1 | -1.97% (inactive) |
| S=c1nccc(-c2cc(Cl)sc2Cl)[nH]1 | 0.15% (inactive) |
| CCc1nc(SCC(=O)Nc2ccccc2OC)n[nH]1 | -0.29% (inactive) |
| CCOc1ccc(NC(=O)CCS(=O)(=O)c2ccc3c(c2)CCCN3C(=O)CC)cc1 | -1.11% (inactive) |
| COC(=O)C1=C(C(=O)OC)C2C=C(C(C)C)C1C(=O)C2(C)O (stereo not given) | -1.42% (inactive) |
| Cc1ccc(CN2CCCCC(NC(=O)C3CCCCC3)C2=O)cc1 (stereo not given) | -1.6% (inactive) |
| Nc1ccc2nn(-c3ccc(Cl)cc3)nc2c1 | 12.2% (active) |
| Cc1cnc(NC(=O)Cn2cnc3c2c(=O)n(C)c(=O)n3C)s1 | -1.32% (inactive) |
| O=C(NC1CCCC1)c1cc(-c2ccccc2)on1 | 4.69% (inactive) |
| CC(=O)Nc1cccc(C(=O)OCN2C(=O)c3ccccc3C2=O)c1 | 1.25% (inactive) |
| CCCCNC(=O)C[C@H]1C(=O)N(Cc2ccc(OC)cc2)C2=CCCC[C@@]21C(=O)OCC | -4.06% (inactive) |
| Cc1cccc(NC(=O)/C=C/c2ccc3c(c2)OCO3)n1 | 5.86% (active) |
| Cc1cccc(C)c1NC(=O)COC(=O)c1c(C)nn(-c2ccccc2)c1C | -1.2% (inactive) |
| C[C@H](C(=O)N(C)c1ccccc1)[C@@H](O)c1ccc2ccccc2c1 | 0.57% (inactive) |
| COc1cc2ccccc2cc1C(=O)N(CCN(C)C)c1nc2c(F)cccc2s1 | 6.37% (active) |
| CCCCNc1cccc2c1S(=O)(=O)N[C@@H](C)CO2 | 2.03% (inactive) |
| O=C1CCC(=O)N(O)CCCCCNC(=O)CCC(=O)N(O)CCCCCNC(=O)CCC(=O)N(O)CCCCCN1 | 0.23% (inactive) |

| Structure (SMILES) | activation |
| --- | --- |
| Cc1cc(C)c2nc(N3CCC(C(=O)NCCN4CCOCC4)CC3)sc2c1 | 1.35% (inactive) |
| O=C(c1cnn(-c2ccc(Cl)cc2)c1)c1ccccc1O | 6.75% (active) |
| Cc1nc2cc(NC(=O)Nc3cccc(F)c3)ccc2n1C | 11.1% (active) |
| Cc1ccc(C)c(C(C)NC(=O)C2CCCO2)c1 (stereo not given) | -1.93% (inactive) |
| Cc1ccc(-n2c(SCC(=O)Nc3ccc(S(=O)(=O)Nc4nccs4)cc3)nnc2-c2ccncc2)cc1 | -0.82% (inactive) |
| COC(=O)[C@]12C[C@H](CC(=O)NCc3ccc(OC)c(OC)c3)C(=O)N(Cc3ccccc3)C1=C[C@H](C(C)C)O[C@@H]2C1CC1 | -0.82% (inactive) |
| CC(=O)OCC(C)n1c(=O)c2ccccc2n1C(C)=O (stereo not given) | -0.22% (inactive) |
| Cc1cccc(NC(=O)c2cc3c(C)nn(-c4ccccc4)c3s2)c1 | -3.69% (inactive) |
| Cc1nc(N=C(N)N)nc2c(C)cccc12 | 5.96% (active) |
| Cc1nc2ccccc2nc(C)c1=NOCc1ccc(Cl)cc1Cl | 6.04% (active) |
| COCCN1CCN(C(=O)c2cc(COc3ccc(F)cc3Cl)on2)CC1 | -1.75% (inactive) |
| O=C(OCC(=O)N1CCOCC1)c1ccc2ccccc2c1 | 0.31% (inactive) |
| Cc1cccc(C)c1NC(=O)C(c1cccc2ccccc12)n1c(=O)c(-c2ccco2)nc2ccccc21 (stereo not given) | 2.42% (inactive) |
| CCN(CC)CCn1c2c(c(SCC(=O)Nc3nc4ccccc4s3)nc1=O)CCCC2 | 1.05% (inactive) |
| O=C(CSc1nnc(-c2c[nH]c3ccccc23)o1)c1ccccc1 | -0.49% (inactive) |
| COC(CNC(=O)[C@H](Cc1ccccc1)NC1(C(=O)NC2CCCCC2)CCCCC1)OC | 0.68% (inactive) |
| CCOC(=O)c1cnc(SCC(=O)Nc2ccccc2C(=O)OC)nc1N | -1.24% (inactive) |
| CN(C)CCNC(=O)c1ccc(Cl)c2cc3ccccc3nc12 | 13.5% (active) |
| COC[C@@H]1CCCN1c1ccc2c(c1)O[C@H](C)CCN(C1CC1)S2(=O)=O | -0.65% (inactive) |
| COC(=O)[C@]12C[C@H](CC(=O)N3CCOCC3)C(=O)N(Cc3ccc(Cl)cc3Cl)C1=C[C@H](C(C)C)O[C@@H]2C1CC1 | -0.53% (inactive) |
| COc1ccc(N2CCN(C(=O)CCc3nc(-c4ccc(C)cc4)no3)CC2)cc1 | -1.97% (inactive) |
| Cc1ccc(OCc2nnc(SC/C=C/c3ccccc3)n2Cc2ccco2)cc1 | -1.14% (inactive) |
| O=C(c1c(Cl)cccc1Cl)N1CCN(c2cccc3[nH]ccc23)CC1 | -0.37% (inactive) |

| Structure (SMILES) | activation |
| --- | --- |
| Cn1c(=NC(=O)c2cnccn2)sc2ccccc21 | 3.28% (inactive) |
| COc1ccc(CC(=O)NCc2nnc(SCC(=O)Nc3nccs3)n2C)cc1 | -1.09% (inactive) |
| O=C1Nc2ccccc2OC1CC(=O)N1CCCCCCC1 (stereo not given) | 1.16% (inactive) |
| Cc1cc(C)c(/C=C2\C(=O)Nc3ccccc32)[nH]1 | 6.61% (active) |
| CN(C(=O)Cn1nnc(-c2ccc(F)cc2)n1)C1CCS(=O)(=O)C1 (stereo not given) | 0.43% (inactive) |
| CC(=O)Nc1ccc(OC[C@@H](O)CN2CCC(C(O)(c3ccccc3)c3ccccc3)CC2)cc1 | -1.17% (inactive) |
| CCOc1ccc(C(O)Cn2c(=N)n(CCN3CCCCC3)c3ccccc32)cc1 (stereo not given) | -0.25% (inactive) |
| CC(C)(C)NC(=O)C(c1ccncc1)N(C(=O)CNC(=O)c1ccco1)c1ccc2c(c1)OCO2 (stereo not given) | 6.8% (active) |
| COc1ccc(C(=O)CC(=O)c2ccc(C)cc2)c(O)c1 | -0.09% (inactive) |
| CCN(CC)C(=O)CC[C@@H]1CC[C@]2(CCCN(S(=O)(=O)C3CCCCC3)C2)O1 | -3.16% (inactive) |
| CCc1ccc(NC(=O)N2CCc3ccccc3C2)cc1 | 10.8% (active) |
| O=C(COc1ccccc1Cl)Nc1ccc(C(=O)c2ccc(C(=O)O)cc2)cc1 | -0.48% (inactive) |
| Cc1[nH]c2ccccc2c1-c1ccc(Cl)nn1 | -0.07% (inactive) |
| Cc1cccc(N2CCN(C(=O)c3cccc(S(=O)(=O)N4CCc5ccccc5C4)c3)CC2C)c1 (stereo not given) | -2.28% (inactive) |
| Cc1cc(OC(=O)c2ccccc2Cl)ccc1N1C(=O)CCC1=O | -1.68% (inactive) |
| Cc1cc(NS(=O)(=O)c2ccc(NC(=O)CSc3nnc(-c4ccc(C(C)(C)C)cc4)n3Cc3ccco3)cc2)nc(C)n1 | -0.89% (inactive) |
| CSc1ccc(C=Nn2c(-c3ccc(F)cc3)n[nH]c2=S)cc1 | -0.55% (inactive) |
| O=C(NC1CCCCC1)C(c1cc2ccccc2o1)n1c(=O)c(-c2ccco2)nc2ccccc21 (stereo not given) | 9.06% (active) |
| COc1ccc(C(=O)C[n+]2ccc(C)cc2)cc1 | 6.64% (active) |
| O=C(NCCc1c[nH]c2ccccc12)OCc1cn(-c2c(F)cccc2F)nn1 | 3% (inactive) |
| COc1ccccc1C(=O)N1O[C@]23C=C[C@]14C[C@@H](O)CC[C@]4(C)C2CC[C@]1(C)[C@@H]([C@H](C)/C=C/[C@H](C)C(C)C)CC[C@H]13 (stereo not given in full) | 0.11% (inactive) |
